# Reference: PubChem BioAssay (NCI)
# The panel holds about 83,000 compounds, 20% with a hit somewhere; the sample as a whole holds those more often.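 For each line, cells grew in 96-well plates with the test compound present at a single concentration for 48 hours.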 Values without a mark were called inactive. Active and inactive are the calls of the source. How the source made its calls: active means growth percent below 10; inactive means the rest.
# Tested on: HL-60(TB) leukemia
# Test: NCI-60 one-dose screen, 48 h (100 = growth as untreated, 0 = no growth, -100 = all killed)
# Settings: 10 µM unless noted
row,Structure (SMILES),growth
1,CCn1cc(C(=O)O)c(=O)c2cc(F)c(N3CCN(S(=O)(=O)c4ccc(OC)c(OC)c4)CC3)cc21,91.3%
2,COc1ccc(/C=C/C(=O)/C=C(/C=C/c2ccc(OC)c(OC)c2OC)OB(F)F)c(OC)c1OC,8.53% (active)
3,CN(C)c1ccc(-c2cc(-c3ccc(Nc4nc(Nc5ccccc5)nc(Nc5ccc(Cl)cc5)n4)cc3)nc(N)n2)cc1,56.3%
4,N/C(=N\c1nc2ccccc2s1)NC(=O)Nc1ccccc1,12.8%
5,Cc1ccc(Nc2nccc(N(C)c3ccc4c(C)n(C)nc4c3)n2)cc1S(N)(=O)=O,5.08% (active)
6,FC(F)(F)C1=NNC(c2ccc3ccccc3c2)=NN1,101%
7,O=[N+]([O-])c1ccc2[nH]c3nccc(NCc4cccc(Cl)c4)c3c2c1,82.9%
8,Cc1nc2ccccc2c(/C=C/c2ccc(Cl)cc2)c1C(=O)/C=C/c1cccs1,59.5%
9,O=CCCCC(O)C=O (stereo not drawn),92.2%
10,C#CCN(CCCOc1ccc(Cl)cc1Cl)CCCSC(=O)CCCCCN1/C(=C\C=C2/CCCC(/C=C/C3=[N+](CCCCCC(=O)[O-])c4ccccc4C3(C)C)=C2Cl)C(C)(C)c2ccccc21,-44.2% (active)
11,COC(=O)[C@]12CC[C@@H](C)[C@H](C)[C@@H]1C1=CC[C@@H]3[C@@](C)(CC#N)C4=C(C[C@@]3(C)[C@]1(C)CC2)OC[C@]4(C)C=O,-10.8% (active)
12,NC(=O)CC1(c2ccccc2)CCCCC1,98.4%
13,OCC(CO)(CCl)CCl,96.3%
